Bioassay records as filed in PubChem.
Most compounds without a hit are left out; they make up all but 3.5% or so of the library.
TEAD-YAP block: TEAD-YAP interaction inhibition. HEK-TIYL cells, TEAD-Gal4/YAP UAS-luciferase luminescence. inhibition, % at 9.12 µM. actives 1.4% (n = 640,000); in the data active means inhibition above about 32%;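 further: 0% = median of test compound wells and 100% = reference inhibitor wells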
MITF inh: human MITF inhibition, primary screen | O75030 | AlphaScreen MITF homodimerization, bead proximity signal | inhibition, % at 2.6 µM | actives 0.91% (n = 650,000) | AID 1259374; in the data active means inhibition above about 50%;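 further: 0% = vehicle wells with protein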
GPR151 ag: human GPR151 activation | Q8TDV0 | PathHunter beta-arrestin GPR151 cells, luminescence | activation, % at 11.2 µM | actives 1% (n = 650,000) | AID 1508602; in the data active means activation above about 4.9%;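 further: 0% = median of compound wells and 100% = cells with positive control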
Target sequence (Q8TDV0 whole entry, looked up): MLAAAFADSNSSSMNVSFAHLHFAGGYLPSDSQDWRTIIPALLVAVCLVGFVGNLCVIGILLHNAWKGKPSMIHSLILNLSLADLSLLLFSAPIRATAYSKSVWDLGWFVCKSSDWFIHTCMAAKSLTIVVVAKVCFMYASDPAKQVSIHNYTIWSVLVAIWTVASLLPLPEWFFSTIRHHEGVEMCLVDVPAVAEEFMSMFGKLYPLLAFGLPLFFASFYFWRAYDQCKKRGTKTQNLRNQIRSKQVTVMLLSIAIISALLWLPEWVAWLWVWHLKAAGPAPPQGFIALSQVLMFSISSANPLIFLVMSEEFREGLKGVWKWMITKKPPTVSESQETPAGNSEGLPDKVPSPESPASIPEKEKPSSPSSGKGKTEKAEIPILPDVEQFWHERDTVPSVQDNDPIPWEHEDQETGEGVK
FBW7 act: human FBW7 E3 ligase activation, primary screen; AlphaScreen FBW7–phospho-cyclin E peptide binding, activator screen; actives 0.13% (n = 650,000); normalized activity (activation), % at 26.1 µM; Q969H0; AID 1259310; in the data active means normalized activity above about 1.9%;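 further: purified mutant Fbw7 with reduced substrate affinity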
An asterisk follows results filed as active; . = no result shown; ! = not active in a repeat.

SMILES	TEAD-YAP block	MITF inh	GPR151 ag	FBW7 act
CCn1nc(-c2ccccc2)nc2c(=O)n(C)c(=O)nc1-2	-32.3	4.8	-8.5	-1.6
N#Cc1c(/N=C/c2c(O)n(Cc3ccco3)c(=O)[nH]c2=O)sc2c1CCCC2	-6.8	53.1*	0.8	-0.9
Cc1nc2c(=O)n(C)c(=O)nc-2n(C)n1	99.9*	21.6	-6.4	-1.6
O=C1NC(=O)C(=Cc2ccc([N+](=O)[O-])o2)C(=O)N1	4.4	79.1*	1.8	-1.2
CC1CCCC(N2CCN(C(=O)COc3ccccc3)CC2)C1 (stereo not drawn)	3.1	25.1	0.2	-0.1
CCOC(=O)C12OC1(c1ccc(CC)cc1)C(=O)c1ccccc1C2=O (stereo not drawn)	36.6*	21.3	0.2	0.1
Cc1cc(/C=C2\C(=O)NC(=O)N(Cc3ccco3)C2=O)c(C)n1-c1ccc(O)cc1	10.5	57.7*	1.7	-0.3
CN(C(=O)CN1C2CCC1CC(O)(c1ccccn1)C2)C1CCCCC1 (stereo not drawn)	5.8	26.4	1.6	-0.2
CN1CCN(Cc2c(O)ccc3ccccc23)CC1	-2.9	-12.2	0.5	-0.2
N#Cc1ccc(/C=N/NS(=O)(=O)c2ccc(Cl)c([N+](=O)[O-])c2)cc1	0.9	1.7	0.4	-0.1
COc1cc2c(cc1O)CC1c3c(cc(O)c(OC)c3-2)CCN1C (stereo not drawn)	33.5*!	18.8	2.2	0.5
CN1CC=C(c2noc(CCC(=O)Nc3ccc(F)cc3Cl)n2)CC1	-5.1	30.9	-1.1	1.8
C/C=C(/C)C(=O)O[C@H]1C(C)=C2[C@H]([C@@H]1OC(=O)CCCCCCC)[C@@](C)(OC(C)=O)C[C@H](OC(=O)CCC)[C@@]1(O)[C@H]2OC(=O)[C@@]1(C)O	57.0*	11.1	0.1	0.2
Cc1cccc(CN2CCN(C(C)C)CC2)c1	7.3	33.8	1.3	-0.1
CCc1c(C(=O)NCc2cn(C)nc2C)c(=O)cc(C)n1CCN1CCCCC1	2.2	-9.7	-1.3	-0.1
C=CCOc1ccc(/C=C(\C)[N+](=O)[O-])cc1OC	41.6*	3.4	0.1	-0.1
COc1ccc(O)c(CN2CCN(Cc3ccccc3Br)CC2)c1	-12.4	49.8	-0.1	-0.2
C=C(C)[C@H]1Cc2c(ccc3c2O[C@@H]2COc4cc(OC)c(OC)cc4[C@@H]2C3=O)O1	70.4*	22.0	-0.5	-0.2
O=C(CN1CCN(C(=O)Cc2ccc(F)cc2)CC1)c1cccs1	6.9	23.8	-0.7	-0.4
COc1ccc(/C=C/c2nc3ccccc3c(=O)n2-c2ccc(C)c(Cl)c2)cc1	-5.2	-0.5	0.3	-0.2
COCCCNC(C)Cc1ccc(F)cc1 (stereo not drawn)	1.8	27.6	0.2	0.8
O=C(Oc1ccc([N+](=O)[O-])c2cccnc12)c1cccc(S(=O)(=O)N2CCOCC2)c1	6.4	71.5*	1.1	-1.1
O=C1c2ccccc2-c2onc3ccc(NCCBr)c1c23	-5.8	5.9	-1.4	-0.7
Cc1cc([N+](=O)[O-])c2ccccc2[n+]1[O-]	91.7*	-6.7	-1.8	-0.3
O=C(c1ccccc1Cl)c1cc([N+](=O)[O-])ccc1-n1cccc1	51.1*	8.8	0.7	-0.1
SMILES	TEAD-YAP block	MITF inh	GPR151 ag	FBW7 act
O=C(c1noc2c1COc1ccccc1-2)N1CCC2(CC1)OCCO2	74.9*	10.1	-5.7	0.9
O=[N+]([O-])c1ccc(N2CCCC2)c2ccccc12	3.1	14.4	0.6	-0.2
O=C(CCl)Nc1ccc(Cl)cc1C(=O)c1ccccc1	35.5*	9.7	1.9	0.2
O=[N+]([O-])c1c(Cl)cc(Cl)c2nonc12	1.7	7.2	2.4	0.1
COc1ccc(N2CCN(Cc3cccc(OC)c3)CC2)cc1	4.9	34.4	1.4	-0.4
C[C@H]1C(=O)O[C@@H]2CCN3CC=C(COC(=O)[C@](C)(O)[C@]1(C)O)[C@H]23	73.6*!	12.2	-3.5	0.2
CC[n+]1c(/C=C/N(C)c2ccccc2)sc2ccc(OC)cc21	79.4*	9.8	-0.5	0.2
OC1(c2cccnc2)CC2CCC(C1)N2Cc1nnnn1C1CCCCC1 (stereo not drawn)	12.0	-0.4	-0.3	0.2
CN1CC=C(c2noc(CCC(=O)Nc3ccc(F)c(Cl)c3)n2)CC1	-0.8	38.6	-1.4	2.1*
CN1Cc2c(ccc3c2OCO3)[C@@H]2[C@H]1c1cc3c(cc1C[C@@H]2O)OCO3	62.0*	6.5	-0.1	0.1
COC(=O)CC(C#N)C(/C=C(/C#N)C(=O)OC)=C\C(C#N)C(=O)OC (stereo not drawn)	-3.3	-3.1	0.4	-0.1
COc1ccc(OC)c(C2=NCC(=O)Nc3c2oc2ccc(Cl)cc32)c1	58.6*	10.9	3.2	0.1
CCOC(=O)C1C2NC(=S)N(CCc3ccccc3)C1(C)Oc1ccc(Br)cc12 (stereo not drawn)	4.6	18.4	2.7	-0.1
N=C1c2ccccc2CN1c1c(Cl)cccc1Cl	3.9	12.7	-1.5	0.2
COc1cc(Br)c(CN2CCN(C)CC2)cc1OC	3.4	9.7	-0.7	-0.1
O=C(Nc1cccc(C(F)(F)F)c1)c1cc(Cl)ccc1O	78.3*	4.5	-0.9	0.4
Cc1cc(C)n2nc3c(c(C)cc(C)[n+]3-c3ccccc3)c2n1	33.4*	15.7	0.9	0.3
Cc1noc(C)c1CC(=O)N1CCCC(N2CCOCC2)C1 (stereo not drawn)	2.2	-0.5	0.8	0.0
O=C1C(=O)c2ccccc2-c2ccccc21	99.0*	16.3	1.2	-0.9
O=C(Nc1ccccc1)N1CNC(=N[N+](=O)[O-])NC1	-3.9	-3.0	3.4	0.2
COc1ccc(CN2CCN(Cc3ccccc3)CC2)c(O)c1	-3.1	11.0	0.8	-0.1
CN(C)c1ccc(-c2cc[n+](C)cc2)cc1	55.9*	16.9	2.5	0.1
COc1ccc(C2NCc3ccc4c(c3-n3cccc32)OCO4)cc1O (stereo not drawn)	56.3*	4.7	1.2	-0.1
CC(Cc1ccc(F)cc1)NC1CCC(O)CC1 (stereo not drawn)	4.2	-7.1	1.3	0.6
COc1ccccc1CN1CCN(CC(C)C)C(CCO)C1 (stereo not drawn)	2.1	5.4	1.3	-0.2
COc1cc([C@@H]2c3cc4c(cc3[C@H](OC(C)=O)[C@H]3COC(=O)[C@@H]23)OCO4)cc(OC)c1OC	52.0*	-6.1	3.0	0.8
CCP(=O)(CC)Nc1cccc(C(F)(F)F)c1	7.7	7.8	1.3	0.4
CC1CCC(C(C)C)C(OC(=O)Cn2c(COc3ccccc3)[n+](C)c3ccccc32)C1 (stereo not drawn)	37.0*	-10.8	1.5	0.0
